12-LOX inh: blocks human arachidonate 12S-lipoxygenase | P18054 | purified 12hLO, xylenol orange hydroperoxide absorbance | Potency, µM (doses to about 108 µM), for the others: top-dose activity change, negative = inhibition, hits mostly inhibitors | actives 1.1% (n = 580,000) | AID 1671190; further: on the % scale 0 is the no-effect control and ±100 the full control effect
Target sequence (P18054 whole entry, looked up): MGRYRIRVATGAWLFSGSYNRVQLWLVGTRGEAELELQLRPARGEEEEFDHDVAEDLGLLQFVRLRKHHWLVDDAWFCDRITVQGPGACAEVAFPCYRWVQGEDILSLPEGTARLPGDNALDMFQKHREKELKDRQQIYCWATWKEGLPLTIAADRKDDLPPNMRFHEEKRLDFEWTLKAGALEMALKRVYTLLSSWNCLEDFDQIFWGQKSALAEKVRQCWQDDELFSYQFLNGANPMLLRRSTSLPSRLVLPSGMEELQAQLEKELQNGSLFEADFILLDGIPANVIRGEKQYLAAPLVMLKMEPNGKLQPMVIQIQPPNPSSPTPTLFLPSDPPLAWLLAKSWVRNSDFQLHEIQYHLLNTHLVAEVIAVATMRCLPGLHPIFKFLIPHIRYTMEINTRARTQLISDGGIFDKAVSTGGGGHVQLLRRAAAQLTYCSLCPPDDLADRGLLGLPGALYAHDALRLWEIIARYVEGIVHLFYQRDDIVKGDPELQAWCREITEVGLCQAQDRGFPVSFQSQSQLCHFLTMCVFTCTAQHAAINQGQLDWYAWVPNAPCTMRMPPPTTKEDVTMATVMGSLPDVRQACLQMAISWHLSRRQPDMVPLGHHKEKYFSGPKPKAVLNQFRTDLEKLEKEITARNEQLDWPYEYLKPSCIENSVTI
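Hydroperoxide product was detected by ferrous iron/xylenol orange as the 573 to 405 nm absorbance ratio. Arachidonic acid at 40 uM (final) was turned over for 30 min at room temperature by 150 nM human 12hLO, pH 7.0 Hepes buffer, after 15 min compound preincubation.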
KB-V1 MDR tox: KB-V1 MDR subline cytotoxicity | KB-V1 MDR cells viability, CellTiter-Glo, 72 h | Potency, µM (highest dose often 46.1 µM), hits mostly cytotoxic | actives 3.4% (n = 400,000); further: on the % scale 0 is the no-effect control and ±100 the full control effect; nearly all actives have a fitted effect of over 60% in size
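KB-V1 MDR subline cells in DMEM (phenol-red free, 10% FBS) exposed to compounds in qHTS concentration series for 72 h at 37 degrees C. Viability read by CellTiter-Glo luminescence; concentration-effect curves fitted after normalization and correction.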
PINK1 modulator: PINK1 expression modulation. actives 0.2% (n = 410,000). AID 624263. PINK1 immunofluorescence, high-content cytometry, 24 h. Potency, µM (doses to about 76.6 µM), inactives show at the highest dose activation (PINK1 increase), most hits filed as activators; active means well fitted activation curve with a large enough effect; inconclusive means small, poorly fitted or top-dose-only effect; cell line not stated here; further: % of control where 0% means no effect; nearly all actives have a fitted effect of over 65% in size
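Compound titrations (5 concentrations, 24 h) on a stable cell line; DMSO and CCCP controls. Endpoint: fixed-cell PINK1 immunofluorescence with mitochondrial, cell and nuclear markers, scanned by microplate cytometer.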
KB-3-1 tox: kills parental KB-3-1 adenocarcinoma cells. actives 1.4% (n = 400,000). KB-3-1 viability, CellTiter-Glo ATP luminescence, 72 h. Potency, µM (series often up to 46.1 µM), most hits filed as cytotoxic; further: on the % scale 0 is the no-effect control and ±100 the full control effect; nearly all actives have a fitted effect of over 60% in size
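KB-3-1 cells, DMEM (no phenol red) + 10% FBS; compound by pin transfer, 72 h, 37 °C. Readout: CellTiter-Glo luminescence after 10 min. Data normalized, curve-fitted.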
MCF10A rerep: DNA re-replication induction in MCF 10a cells | MCF 10A DNA re-replication, Hoechst nuclear intensity, 48 h | Potency, µM (doses to about 46.1 µM), for inactives: at the top dose activity, positive = re-replication, usual class: activators | actives 2.9% (n = 350,000) | AID 624296; further: % of control where 0% means no effect; nearly all actives have a fitted effect of over 50% in size
SW480 rerep: DNA re-replication induction in SW480 cells; SW480 DNA re-replication, Hoechst DNA content imaging, 48 h; actives 1.8% (n = 340,000); Potency, µM (series often up to 46.1 µM), for inactives: top-dose re-replication activation, most hits filed as activators; AID 624297; further: % of control where 0% means no effect; nearly all actives have a fitted effect of over 55% in size
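Compounds, transferred as 23 nL by pin tool, were incubated with cells for 48 hr; DNA content per nucleus was then quantified by Hoechst staining and fluorescence plate imaging.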
Numbers without * were called inactive; ! = not active in a repeat; [ ] = remark or other dose. An excerpt weighted towards active compounds, which were near 5.8% of everything screened. Unless noted, the call rests on the fitted dose curve; in most records, active means well fitted curve in the direction sought with a large enough effect; inconclusive means small, poorly fitted or top-dose-only effect, or another doubt; inactive means no such curve, though single readings can be large; an effect the other way counts as inactive or inconclusive. Potency means the concentration at half of the fitted maximal effect.

Screening O=C(Nc1ccc(S(=O)(=O)N2CCOCC2)cc1)c1ccco1 returned 12-LOX inh 0%, KB-V1 MDR tox inactive, PINK1 modulator 1%, KB-3-1 tox inactive, MCF10A rerep -11% and SW480 rerep -8%.
Screening CC(=O)NC(c1ccc(Cl)cc1)c1c(O)ccc2ccc(O)cc12 (stereo unspecified) returned 12-LOX inh inconclusive, KB-V1 MDR tox inactive, PINK1 modulator 6%, KB-3-1 tox inactive, MCF10A rerep -6% and SW480 rerep -8%.
Screening CCn1c2ccccc2c2cnc(N=CN(C)C)c(C#N)c21 returned 12-LOX inh -9%, KB-V1 MDR tox 7.3µM*, PINK1 modulator -3%, KB-3-1 tox inactive, MCF10A rerep 3% and SW480 rerep 0%.
For COc1ccc(CNC(=O)CCCn2ccc3cc(S(=O)(=O)N4CCCC4)ccc32)cc1 the results were 12-LOX inh -5%, KB-V1 MDR tox inconclusive, PINK1 modulator 4%, KB-3-1 tox inconclusive, MCF10A rerep 21µM* and SW480 rerep 7.3µM*.
For COc1ccc(Nc2nc(N)c(C(=O)c3ccc(OC)c(OC)c3)s2)cc1 the results were 12-LOX inh 4%.
COc1ccc(NC(=O)CSc2nc(O)cc(=O)n2-c2ccc(OC)cc2)cc1 was read as 12-LOX inh 13µM*, KB-V1 MDR tox inconclusive, PINK1 modulator 9%, KB-3-1 tox inactive, MCF10A rerep -4% and SW480 rerep -1%.
For CCn1ccnc1C(O)c1ccccc1OC (stereo unspecified) the results were 12-LOX inh inconclusive, KB-V1 MDR tox inactive, PINK1 modulator 1%, KB-3-1 tox inactive, MCF10A rerep 13µM* and SW480 rerep 18µM*.
`CC(Nc1nc(-c2ccccc2F)nc2ccccc12)c1ccccc1` (stereo unspecified) gave 12-LOX inh 0%, KB-V1 MDR tox inactive, PINK1 modulator inconclusive, KB-3-1 tox inactive, MCF10A rerep inconclusive and SW480 rerep 7%.
`O=c1c(Cl)c(Cl)cnn1-c1ccccc1` gave 12-LOX inh -3%, KB-V1 MDR tox inactive, PINK1 modulator -1%, KB-3-1 tox 18µM*, MCF10A rerep 3.7µM* and SW480 rerep 4.1µM*.
Screening Cc1nn(-c2cccc(Br)c2)c(C)c1[C@@H]1C=C[C@@H](NCc2cccc(C#N)c2)C1 returned 12-LOX inh 7%.
For c1ccc(Cn2c(-c3ccco3)nc3nc4ccccc4nc32)cc1 the results were 12-LOX inh inconclusive, KB-V1 MDR tox inactive, PINK1 modulator 1%, KB-3-1 tox inactive, MCF10A rerep 1% and SW480 rerep 6%.
For Cn1c(=O)nc2n(Cc3ccccc3)c3cccc(Cl)c3cc-2c1=O the results were 12-LOX inh -25%, KB-V1 MDR tox 21µM*, PINK1 modulator 8%, KB-3-1 tox inactive, MCF10A rerep 2% and SW480 rerep 1%.
CCCN(C(=O)c1cn(C)c(=O)c2cc(OC)c(OC)cc12)c1cccc(C)c1 was read as 12-LOX inh 13%.
Screening CCN(CC)c1ccc(/C=N/NC(=S)NCc2ccccc2)cc1 returned 12-LOX inh inconclusive, KB-V1 MDR tox inactive, PINK1 modulator 3%, KB-3-1 tox inactive, MCF10A rerep 21µM* and SW480 rerep inconclusive.
`CCOc1ccc(S(=O)(=O)NCc2ccccn2)cc1NC(=O)c1ccccc1` gave 12-LOX inh 0%, KB-V1 MDR tox 6.5µM*, PINK1 modulator 12%, KB-3-1 tox 2.3µM*, MCF10A rerep inconclusive and SW480 rerep inconclusive.
For COc1nc(C(=O)N2CCN(CC(F)(F)F)CC2)cc2ccccc12 the results were 12-LOX inh -2%.
`Cc1c(Cl)cccc1NC(=O)CNc1cccc(S(=O)(=O)N(C)C)c1` gave 12-LOX inh -14%, KB-V1 MDR tox 16µM*, PINK1 modulator 0%, KB-3-1 tox inactive, MCF10A rerep -9% and SW480 rerep 1%.
For CC(=O)c1c[nH]c2ccc(Br)cc12 the results were 12-LOX inh -11%.
COc1cc2nc(NC(=O)c3ccc(S(=O)(=O)N4CCc5ccccc54)cc3)sc2cc1OC was read as 12-LOX inh inconclusive, KB-V1 MDR tox 7.3µM*, PINK1 modulator -4% and KB-3-1 tox inconclusive.
For Oc1ccc(Nc2nc(-c3ccc(Cl)cc3)nc3ccccc23)cc1 the results were 12-LOX inh -25% and PINK1 modulator 1%.
COc1cc(NC(=S)NC(=O)C(C)C)ccc1NC(=O)c1cc2ccccc2o1 was read as 12-LOX inh 6%, KB-V1 MDR tox inactive, PINK1 modulator 2%, KB-3-1 tox inactive, MCF10A rerep 8.2µM* and SW480 rerep inconclusive.
`N#C/C(=C\Nc1ccc2c(c1)OCCO2)c1nc(-c2ccccc2)cs1` gave 12-LOX inh -10%, KB-V1 MDR tox inactive, PINK1 modulator 7%, KB-3-1 tox inactive, MCF10A rerep inconclusive and SW480 rerep inconclusive.
Screening CCOc1ccc(CCNC(=O)C2CCC(=O)N2C2CCCCC2)cc1OCC (stereo unspecified) returned 12-LOX inh 5%, KB-V1 MDR tox inactive, PINK1 modulator 4µM*, KB-3-1 tox inactive, MCF10A rerep -3% and SW480 rerep -3%.
For CCOc1c(Br)cc(/C=C2/NC(=O)NC2=O)cc1Br the results were 12-LOX inh 2%.
For CCOc1ccccc1NC(=O)c1ccc2[nH]c(C)c(C)c2c1 the results were 12-LOX inh 2%, KB-V1 MDR tox inactive, PINK1 modulator 1%, KB-3-1 tox inactive, MCF10A rerep inconclusive and SW480 rerep 23µM*.
Screening CCCCCn1c(NCCC)nc2c1c(=O)[nH]c(=O)n2C returned 12-LOX inh 7%.
Screening Cc1cccnc1NC(=S)NCCc1ccccc1 returned 12-LOX inh 7.1µM*, KB-V1 MDR tox inactive, PINK1 modulator 1%, KB-3-1 tox inactive, MCF10A rerep 5% and SW480 rerep -9%.
`Cc1nn(-c2nc3ccccc3[nH]2)c(=O)c2ccccc12` gave 12-LOX inh 21%, KB-V1 MDR tox 5.8µM*, PINK1 modulator -2%, KB-3-1 tox 1.3µM*, MCF10A rerep 30% and SW480 rerep 3%.

From PubChem BioAssay
